Assay results taken from PubChem BioAssay AID488969 (Vanderbilt High Throughput Screening Facility, 2010).
Whole data set: some 110,000 compounds, median “z-score” near -0.1, cut for the highest 2% near 2. What follows is part of a selection rich in the highest values, with near analogues and random picks from the rest. Activity calls are given as the source filed them.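 How the source made its calls: active means z-score in the third read window above 3 or below -3; inactive means the rest.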

What follows are molecules tested against Metabotropic glutamate receptor 8 (Rattus norvegicus) (UniProt P70579) (assay: rat mGluR8 modulators via GIRK flux, primary screen, cell-based, thallium flux, HTS (AID 488969)). Conditions: HEK293 rat mGluR8, GIRK (G protein-gated inwardly rectifying potassium channel) thallium flux, FluoZin2; at 10 µM; stronger effect = higher value; submaximal glutamate (EC20) added with thallium.
Sequence of Metabotropic glutamate receptor 8 (Rattus norvegicus) (P70579 whole entry, looked up): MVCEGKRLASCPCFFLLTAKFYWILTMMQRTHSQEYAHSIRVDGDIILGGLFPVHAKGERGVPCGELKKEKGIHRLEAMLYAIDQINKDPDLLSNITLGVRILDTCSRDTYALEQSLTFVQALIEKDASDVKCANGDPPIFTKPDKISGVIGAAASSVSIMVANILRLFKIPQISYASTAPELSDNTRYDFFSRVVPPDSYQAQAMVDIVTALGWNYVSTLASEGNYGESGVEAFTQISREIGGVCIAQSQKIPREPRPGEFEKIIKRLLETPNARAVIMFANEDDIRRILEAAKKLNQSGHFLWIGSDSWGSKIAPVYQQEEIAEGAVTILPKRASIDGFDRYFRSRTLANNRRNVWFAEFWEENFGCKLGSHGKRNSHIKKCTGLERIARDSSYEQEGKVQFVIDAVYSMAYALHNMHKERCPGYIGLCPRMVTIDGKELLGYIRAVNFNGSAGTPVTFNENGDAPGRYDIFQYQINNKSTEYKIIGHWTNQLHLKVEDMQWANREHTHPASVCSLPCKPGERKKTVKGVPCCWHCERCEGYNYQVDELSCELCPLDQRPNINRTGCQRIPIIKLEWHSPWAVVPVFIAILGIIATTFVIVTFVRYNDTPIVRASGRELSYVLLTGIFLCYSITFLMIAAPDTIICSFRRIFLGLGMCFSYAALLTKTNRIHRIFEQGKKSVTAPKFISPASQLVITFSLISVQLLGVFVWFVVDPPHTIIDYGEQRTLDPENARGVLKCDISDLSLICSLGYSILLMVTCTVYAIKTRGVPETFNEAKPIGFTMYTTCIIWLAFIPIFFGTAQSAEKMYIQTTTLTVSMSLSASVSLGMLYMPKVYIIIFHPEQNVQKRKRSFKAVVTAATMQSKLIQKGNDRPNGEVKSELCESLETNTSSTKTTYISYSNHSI

SMILES	z-score
Cc1cc(C)n(-c2nc3nonc3nc2-n2nc(C)cc2C)n1	0.084
COC(=O)CSc1nc(N)c(C#N)c(-c2ccco2)c1C#N	-0.328
O=c1cc(O)c2sc3nc(-c4ccccc4)cc(C(F)(F)F)c3c2[nH]1	-1.89
CC(C)c1ccc(OCC(=O)NC(=S)Nc2ccc3c4c(cccc24)CC3)cc1	1.27
Cc1c(NCc2cc(Cl)ccc2O)c(=O)n(-c2ccccc2)n1C	-0.0479
CO/N=C/NC(=O)c1c(OC)ccnc1Oc1cccc(C(F)(F)F)c1	0.0176
O=C(NC(=S)Nc1ccccc1N1CCOCC1)c1ccc(-c2cccc(Cl)c2)o1	0.758
O=C(Nc1nnc(-c2ccc3c(c2)CCCC3)o1)c1ccccc1	15.5 (active)
CCOC(=O)Cc1csc(NC(=O)c2ccc(Cl)nc2)n1	0.0254
COc1ccc(NC(=O)CCNC(=O)Cn2cnc3ccccc3c2=O)c(OC)c1	-0.512
CCn1c(SCC(=O)c2cc(C)n(C)c2C)nnc1-c1ccccc1	0.0656
O=C1C=C(c2ccccc2)C(=O)N1Nc1ccccc1	0.219
CCOc1ccc(CN(Cc2ccco2)S(=O)(=O)c2ccc(-n3cnnn3)c(OC)c2)cc1	2.75
CC1CC1C(=O)OCC(=O)NC(=O)NCc1ccco1 (centres undefined)	-0.131
CCOC(=O)N1CCN(C(=O)CCCn2c(=S)[nH]c3ccc(Br)cc3c2=O)CC1	1.24
CCOC(=O)c1c(C)[nH]c2c1cc(O)c1ccccc12	4.58 (active)
O=C(Cn1nnc(-c2ccccc2F)n1)Nc1ccc2c(c1)OCO2	2.41
COC(=O)C1CCCN1C(=O)c1cccs1 (centres undefined)	5.05 (active)
O=C1/C(=C\Nc2ccc(Cl)cc2)CCN1c1ncccn1	0.111
COc1ccccc1NC(=O)NCc1ccc2c(c1)OCO2	0.532
Cc1[nH]c(=O)[nH]c(=O)c1/C=C/C(=O)OCC(C)C	0.104
N=c1oc2ccc3ccccc3c2cc1-c1nc(-c2ccccc2)cs1	3.16 (active)
CC(C(=O)NCCN1C(=O)S/C(=C\c2cccs2)C1=O)N1C(=O)c2ccccc2C1=O (centres undefined)	-0.139

SMILES	z-score
O=C1CCN(C(=O)Nc2cccc(Cl)c2)N1	-0.0566
CC1(C)Cc2cccc(OCC(=O)Nc3cccnc3)c2O1	0.958
CC(C)OCCCNC(=O)c1cccc(NC(=O)c2ccccc2)c1	2.99
CN1/C(=C/C2CC(=O)N(c3ccc([N+](=O)[O-])cc3)C2=O)C(C)(C)c2ccccc21 (centres undefined)	-0.329
CCOC(=O)C1CCCN(Cc2cccs2)C1 (centres undefined)	-0.137
Cc1cc(SC(C)C(=O)NCC(=O)Nc2ccc(F)c(F)c2F)nc2ccccc12 (centres undefined)	-0.101
CCOc1nc(-c2ccc(C)cc2)ccc1-c1noc(COC)n1	-0.156
Cc1csc(NC(=O)CSc2nc3ccccc3s2)n1	-0.293
COc1ccc(C(=O)Nc2ccc(Oc3ncnc4sc(-c5ccccc5)cc34)cc2)cc1OC	4.83 (active)
CCOC(=O)c1nc2cc3n(c(C)c-2c1C)C(C)C(CC)=C3C (centres undefined)	2.31
CCN(CC)C(=O)c1ccc(C)c(Br)c1	-0.37
CCOc1ccc(C(C)=O)cc1N1C(=O)C2C(C1=O)C1C=CC2C12CC2 (centres undefined)	4.92 (active)
CSc1nc(-c2ccccc2)nc(N)c1C(C)=O	-0.0854
Nc1cc(=O)[nH]c(SCC(=O)Nc2cccc(Cl)c2)n1	0.151
CC(C)n1c(CCC(=O)O)ccc1-c1ccccc1	2.11
COC(=O)c1ccccc1NC(=S)NC(=O)c1ccc2ccccc2c1	0.231
O=C(NC(=S)N1CCN(Cc2ccccc2)CC1)c1ccccc1	6.31 (active)
O=C(Nc1cc(Cl)ccc1N1CCCCC1)c1cccs1	-0.311
CCC(=O)c1c[nH]c(C(=O)NCCCN2CCOCC2)c1	-0.121
O=C(OCC(=O)N1CCCCC1)c1cc(NS(=O)(=O)c2ccc(Cl)c([N+](=O)[O-])c2)ccc1O	-0.652
Cc1c(C(N)=O)sc2ncn(CC(=O)OC(C)C)c(=O)c12	0.619
COc1ccc(OC)c(NC(=O)CSc2ncccn2)c1	-0.134
Cc1cc(C)nc(N2CCCC(C(=O)NCCc3cccc(F)c3)C2)n1 (centres undefined)	-0.0417

SMILES	z-score
COC(=O)c1ccc(N2C(=O)CC(SCCN)C2=O)cc1 (centres undefined)	-0.299
CN=Cc1sc2ccccc2c1O	0.0625
COC(=O)CSC1=C(C#N)C(=O)NC(c2ccccc2)S1 (centres undefined)	-0.603
O=C(CSc1nnc(-c2cnccn2)n1Cc1ccco1)c1ccc(Cl)cc1	-0.74
c1ccc(-n2cccc2CNC2CCCCC2)cc1	2.02
CCCCN(CC)CCCNC(=O)CS(=O)(=O)Cc1nc(-c2cccc(OC)c2)oc1C	3.63 (active)
CCCc1ncc(C(O)c2cccc3ccccc23)n1C (centres undefined)	0.327
COc1ccc(Br)cc1CN1CCCCCCC1	0.169
Cc1sc2nc(SCC(=O)NCc3ccco3)n(Cc3ccccc3)c(=O)c2c1C	-0.304
COc1ccc2nc(NC(=O)CSc3nnc(N)s3)sc2c1	0.075
Cc1ccc(C(=O)O)cc1S(=O)(=O)N1CCCC1	2.05
CC(C)Cn1c(-c2csc3c2CCCC3)n[nH]c1=S	-1.59
CC(C)OC(=O)n1c(=S)oc2ccccc21	-0.00387
CCCS(=O)(=O)N1CCC(C(=O)N2CCCC2)CC1	-1.16
Cc1[nH]n(-c2ccc([N+](=O)[O-])cc2)c(=O)c1C=NCCc1c(C)[nH]c2ccccc12	-0.0759
Cc1ccc2[nH]c(=O)c3cc(C(=O)NCCN4CCN(C)CC4)sc3c2c1	0.666
COC(=O)Cc1nnc(NC(=O)C(C)C)s1	0.0291
COc1ccc(C(=O)NC(=S)NNC(=O)CCc2ccccc2)cc1	3.38 (active)
Cc1nn(C(C)C(=O)N2CCCCC2)c(=O)c2c1sc1ccccc12 (centres undefined)	-0.115
Cc1c(NC(=O)CCC(=O)N2CCCCC2)c(=O)n(-c2ccccc2)n1C	-0.244
CCc1cc2cc(C(=O)Nc3ccc(F)cc3)sc2s1	-0.0494
O=C(CCC(=O)OCC(=O)c1ccc(-c2ccccc2)cc1)Nc1cccc2cccnc12	-0.0975
O=C(c1ccc(Br)o1)N1CCN(Cc2ccc3c(c2)OCO3)CC1	-1.48
